Assay results: the supplement of paper PMC11732987, “Enantioselective OTUD7B fragment discovery through chemoproteomics screening and high-throughput optimisation” (Communications Chemistry, 2025)

These targets were tested with ClCC(=O)N1CCC(CC#N)C1 (assay: log2 ratio of Biotin-Ahx-Ub-VS probe labelling (compound/DMSO); higher = less target engagement, active = hit call of the paper (q ≤ 0.05, log2 ratio ≤ -1)). Conditions: compound concentration: 50uM; treatment time: 3 h.
Description: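 Round 2 competitive ABPP in HEK293T lysate. Purified HTC-D2B compounds were tested at 50 and 200 µM for 3 h, followed by Biotin-Ahx-Ub-VS enrichment and diaPASEF LC-MS/MS. Values are the average log2 ratio (compound/DMSO) from an unpaired t-test (n=3 treated, n=26 DMSO).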

Sequence of UniProt Q13107 (Q13107 whole entry): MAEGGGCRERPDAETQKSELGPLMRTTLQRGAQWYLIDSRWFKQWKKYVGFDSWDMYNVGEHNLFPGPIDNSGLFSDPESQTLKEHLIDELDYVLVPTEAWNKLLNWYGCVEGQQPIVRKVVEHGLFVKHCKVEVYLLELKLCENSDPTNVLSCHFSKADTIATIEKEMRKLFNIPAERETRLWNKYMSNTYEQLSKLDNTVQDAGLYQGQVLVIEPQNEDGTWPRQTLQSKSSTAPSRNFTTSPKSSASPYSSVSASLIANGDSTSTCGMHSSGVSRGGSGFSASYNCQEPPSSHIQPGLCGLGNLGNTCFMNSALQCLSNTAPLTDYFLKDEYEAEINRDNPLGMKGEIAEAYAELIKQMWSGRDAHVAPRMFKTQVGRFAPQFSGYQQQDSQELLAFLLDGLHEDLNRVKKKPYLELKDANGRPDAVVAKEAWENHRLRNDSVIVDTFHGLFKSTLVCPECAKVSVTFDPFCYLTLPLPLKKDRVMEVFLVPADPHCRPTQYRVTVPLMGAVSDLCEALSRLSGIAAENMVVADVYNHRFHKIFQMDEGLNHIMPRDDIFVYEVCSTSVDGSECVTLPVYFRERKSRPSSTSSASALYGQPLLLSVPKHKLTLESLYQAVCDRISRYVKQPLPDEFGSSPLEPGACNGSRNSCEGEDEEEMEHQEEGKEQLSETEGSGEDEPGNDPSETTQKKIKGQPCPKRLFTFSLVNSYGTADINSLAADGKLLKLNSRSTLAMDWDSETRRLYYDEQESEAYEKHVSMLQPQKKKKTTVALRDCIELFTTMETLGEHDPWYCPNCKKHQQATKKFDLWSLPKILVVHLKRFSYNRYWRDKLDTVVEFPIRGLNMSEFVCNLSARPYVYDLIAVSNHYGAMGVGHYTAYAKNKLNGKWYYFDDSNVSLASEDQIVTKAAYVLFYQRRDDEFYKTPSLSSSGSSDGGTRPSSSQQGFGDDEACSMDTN
Sequence of UniProt Q9NUU6 (Q9NUU6 whole entry): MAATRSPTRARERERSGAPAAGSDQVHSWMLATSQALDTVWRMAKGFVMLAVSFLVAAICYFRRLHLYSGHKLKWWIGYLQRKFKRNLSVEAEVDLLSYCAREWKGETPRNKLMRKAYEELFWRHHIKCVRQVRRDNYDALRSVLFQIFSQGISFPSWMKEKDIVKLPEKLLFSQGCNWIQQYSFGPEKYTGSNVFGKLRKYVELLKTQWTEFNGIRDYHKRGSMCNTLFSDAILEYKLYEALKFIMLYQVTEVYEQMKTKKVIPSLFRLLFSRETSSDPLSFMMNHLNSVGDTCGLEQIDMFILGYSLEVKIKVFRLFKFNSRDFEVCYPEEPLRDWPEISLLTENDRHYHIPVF
Sequence of UniProt P40818 (P40818 whole entry): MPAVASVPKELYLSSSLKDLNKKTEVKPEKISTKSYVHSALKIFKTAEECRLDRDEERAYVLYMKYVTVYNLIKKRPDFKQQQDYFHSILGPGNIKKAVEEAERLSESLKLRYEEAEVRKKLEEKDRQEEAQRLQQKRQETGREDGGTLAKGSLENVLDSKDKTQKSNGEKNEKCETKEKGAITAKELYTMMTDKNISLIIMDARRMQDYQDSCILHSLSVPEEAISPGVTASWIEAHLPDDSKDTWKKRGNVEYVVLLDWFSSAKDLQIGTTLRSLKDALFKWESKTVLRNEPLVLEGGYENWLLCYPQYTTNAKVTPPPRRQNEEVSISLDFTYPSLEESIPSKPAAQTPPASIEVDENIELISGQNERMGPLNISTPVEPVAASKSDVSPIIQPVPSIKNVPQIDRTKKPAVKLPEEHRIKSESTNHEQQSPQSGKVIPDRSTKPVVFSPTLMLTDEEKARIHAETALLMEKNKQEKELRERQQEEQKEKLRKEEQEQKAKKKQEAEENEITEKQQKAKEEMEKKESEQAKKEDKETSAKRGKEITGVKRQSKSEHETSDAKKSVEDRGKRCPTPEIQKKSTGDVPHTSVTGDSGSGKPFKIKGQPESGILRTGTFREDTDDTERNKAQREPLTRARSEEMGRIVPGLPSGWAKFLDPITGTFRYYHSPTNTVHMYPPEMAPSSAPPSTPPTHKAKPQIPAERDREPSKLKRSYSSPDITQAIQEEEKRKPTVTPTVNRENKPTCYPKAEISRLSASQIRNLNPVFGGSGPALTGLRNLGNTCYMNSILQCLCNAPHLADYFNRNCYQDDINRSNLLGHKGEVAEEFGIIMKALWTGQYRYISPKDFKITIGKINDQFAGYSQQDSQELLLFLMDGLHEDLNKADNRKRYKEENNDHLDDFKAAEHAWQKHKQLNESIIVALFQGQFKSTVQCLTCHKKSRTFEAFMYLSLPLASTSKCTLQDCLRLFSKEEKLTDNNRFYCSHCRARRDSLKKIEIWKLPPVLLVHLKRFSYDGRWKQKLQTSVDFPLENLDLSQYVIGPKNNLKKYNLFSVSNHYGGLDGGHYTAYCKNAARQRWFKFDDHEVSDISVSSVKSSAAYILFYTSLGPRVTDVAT
Sequence of UniProt Q96FW1 (Q96FW1 whole entry): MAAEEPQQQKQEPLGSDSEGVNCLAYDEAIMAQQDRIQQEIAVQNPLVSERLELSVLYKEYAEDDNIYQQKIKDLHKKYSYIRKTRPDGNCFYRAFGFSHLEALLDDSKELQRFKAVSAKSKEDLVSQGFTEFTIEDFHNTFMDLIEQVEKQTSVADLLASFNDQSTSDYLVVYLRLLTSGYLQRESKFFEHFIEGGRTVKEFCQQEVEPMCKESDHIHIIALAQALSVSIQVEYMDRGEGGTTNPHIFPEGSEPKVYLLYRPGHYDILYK
Sequence of UniProt Q70EL2 (Q70EL2 whole entry): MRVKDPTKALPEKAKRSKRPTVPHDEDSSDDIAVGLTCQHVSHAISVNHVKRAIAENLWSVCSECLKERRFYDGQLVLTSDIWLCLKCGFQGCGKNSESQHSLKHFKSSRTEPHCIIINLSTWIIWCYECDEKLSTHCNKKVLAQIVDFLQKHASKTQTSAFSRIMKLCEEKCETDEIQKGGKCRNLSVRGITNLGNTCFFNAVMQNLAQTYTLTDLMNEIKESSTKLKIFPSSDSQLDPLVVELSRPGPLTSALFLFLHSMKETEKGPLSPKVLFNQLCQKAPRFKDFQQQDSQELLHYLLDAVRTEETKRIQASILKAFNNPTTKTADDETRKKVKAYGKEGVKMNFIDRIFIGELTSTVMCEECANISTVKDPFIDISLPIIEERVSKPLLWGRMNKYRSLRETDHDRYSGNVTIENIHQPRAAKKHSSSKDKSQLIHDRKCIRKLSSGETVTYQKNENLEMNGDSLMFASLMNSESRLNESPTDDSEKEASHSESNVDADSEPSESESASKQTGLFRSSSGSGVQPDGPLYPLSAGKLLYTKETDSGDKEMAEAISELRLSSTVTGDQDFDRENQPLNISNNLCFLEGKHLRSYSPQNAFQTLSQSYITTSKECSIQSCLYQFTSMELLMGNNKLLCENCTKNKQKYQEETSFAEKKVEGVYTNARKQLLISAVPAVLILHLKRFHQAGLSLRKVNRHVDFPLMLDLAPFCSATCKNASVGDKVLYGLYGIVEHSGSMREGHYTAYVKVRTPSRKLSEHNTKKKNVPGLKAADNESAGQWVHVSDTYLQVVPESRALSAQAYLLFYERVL
Sequence of UniProt Q93009 (Q93009 whole entry, looked up): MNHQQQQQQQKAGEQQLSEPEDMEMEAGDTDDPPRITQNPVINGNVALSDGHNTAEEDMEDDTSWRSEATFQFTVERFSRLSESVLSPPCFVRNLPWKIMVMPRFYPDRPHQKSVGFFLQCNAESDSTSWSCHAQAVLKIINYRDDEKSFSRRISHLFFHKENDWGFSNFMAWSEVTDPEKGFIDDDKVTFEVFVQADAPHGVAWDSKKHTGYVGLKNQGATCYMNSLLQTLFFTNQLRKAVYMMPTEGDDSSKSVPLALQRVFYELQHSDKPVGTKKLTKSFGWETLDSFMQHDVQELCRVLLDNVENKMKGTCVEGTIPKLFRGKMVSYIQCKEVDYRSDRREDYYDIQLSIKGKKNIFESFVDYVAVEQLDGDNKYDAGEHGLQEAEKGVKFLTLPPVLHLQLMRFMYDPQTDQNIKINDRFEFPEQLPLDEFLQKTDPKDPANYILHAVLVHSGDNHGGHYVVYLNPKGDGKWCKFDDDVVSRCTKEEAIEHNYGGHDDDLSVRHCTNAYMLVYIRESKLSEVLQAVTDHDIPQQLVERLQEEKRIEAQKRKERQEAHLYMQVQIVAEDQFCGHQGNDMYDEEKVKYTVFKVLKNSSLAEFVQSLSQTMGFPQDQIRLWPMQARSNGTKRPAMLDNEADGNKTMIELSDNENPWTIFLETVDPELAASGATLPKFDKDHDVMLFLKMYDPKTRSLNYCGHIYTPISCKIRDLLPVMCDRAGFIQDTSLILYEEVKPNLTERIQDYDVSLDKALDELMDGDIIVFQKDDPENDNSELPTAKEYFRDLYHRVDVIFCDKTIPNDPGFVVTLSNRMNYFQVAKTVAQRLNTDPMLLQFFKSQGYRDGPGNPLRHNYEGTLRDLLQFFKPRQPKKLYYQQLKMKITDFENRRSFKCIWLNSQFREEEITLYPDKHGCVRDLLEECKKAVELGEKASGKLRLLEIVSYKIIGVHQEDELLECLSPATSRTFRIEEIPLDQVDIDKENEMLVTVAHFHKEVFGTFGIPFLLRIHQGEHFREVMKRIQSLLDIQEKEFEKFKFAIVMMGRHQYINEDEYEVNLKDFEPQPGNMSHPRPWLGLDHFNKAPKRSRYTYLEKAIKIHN
Sequence of UniProt P15374 (P15374 whole entry): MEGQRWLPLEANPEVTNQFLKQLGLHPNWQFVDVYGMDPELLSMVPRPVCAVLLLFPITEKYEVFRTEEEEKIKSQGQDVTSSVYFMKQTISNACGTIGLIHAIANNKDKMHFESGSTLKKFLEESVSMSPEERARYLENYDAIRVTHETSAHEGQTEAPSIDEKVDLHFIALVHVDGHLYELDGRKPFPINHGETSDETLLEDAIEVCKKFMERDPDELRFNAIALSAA

Row | Target | log2 ratio of Biotin-Ahx-Ub-VS probe labelling
1 | USP10 (UniProt Q14694) | -0.155 (inactive)
2 | USP9X (UniProt Q93008) | 0.0276 (inactive)
3 | MINDY4 (UniProt Q4G0A6) | 0.173 (inactive)
4 | UniProt Q70EL2 | -0.0717 (inactive)
5 | USP22 (UniProt Q9UPT9) | -0.132 (inactive)
6 | USP4 (UniProt Q13107) | -0.106 (inactive)
7 | PSMD7 (UniProt P51665) | 0.408 (inactive)
8 | ALG13 (UniProt Q9NP73) | 0.259 (inactive)
9 | USP38 (UniProt Q8NB14) | 0.00826 (inactive)
10 | OTUB1 (UniProt Q96FW1) | -0.024 (inactive)
11 | FAM105A (UniProt Q9NUU6) | -0.103 (inactive)
12 | UniProt O00487 | -0.033 (inactive)
13 | USP8 (UniProt P40818) | -0.261 (inactive)
14 | VCPIP1 (UniProt Q96JH7) | -0.405 (inactive)
15 | OTUD4 (UniProt Q01804) | -0.19 (inactive)
16 | UCHL1 (UniProt P09936) | -0.297 (inactive)
17 | UCHL3 (UniProt P15374) | -0.263 (inactive)
18 | USP7 (UniProt Q93009) | -0.141 (inactive)
19 | USP14 (UniProt P54578) | -0.25 (inactive)
20 | UniProt Q8TE49 | -0.317 (inactive)

Same assay, conditions: compound concentration: 200uM; treatment time: 3 h

Row | Target | log2 ratio of Biotin-Ahx-Ub-VS probe labelling
21 | USP10 (UniProt Q14694) | -0.0316 (inactive)
22 | USP9X (UniProt Q93008) | -0.109 (inactive)
23 | MINDY4 (UniProt Q4G0A6) | -0.0819 (inactive)
24 | UniProt Q70EL2 | -0.437 (inactive)
25 | USP22 (UniProt Q9UPT9) | -0.153 (inactive)
26 | USP4 (UniProt Q13107) | 0.254 (inactive)
27 | PSMD7 (UniProt P51665) | 0.631 (inactive)
28 | ALG13 (UniProt Q9NP73) | 0.307 (inactive)
29 | USP38 (UniProt Q8NB14) | -0.302 (inactive)
30 | OTUB1 (UniProt Q96FW1) | -0.102 (inactive)
31 | FAM105A (UniProt Q9NUU6) | 0.0672 (inactive)
32 | UniProt O00487 | -0.198 (inactive)
33 | USP8 (UniProt P40818) | -0.168 (inactive)
34 | VCPIP1 (UniProt Q96JH7) | -0.311 (inactive)
35 | OTUD4 (UniProt Q01804) | -0.226 (inactive)
36 | UCHL1 (UniProt P09936) | -0.13 (inactive)
37 | UCHL3 (UniProt P15374) | -0.193 (inactive)
38 | USP7 (UniProt Q93009) | -0.201 (inactive)
39 | USP14 (UniProt P54578) | 0.0716 (inactive)
40 | UniProt Q8TE49 | -0.54 (inactive)
